# Test results as given in PubChem BioAssay (NCATS).
# Unmarked numbers belong to inactive results. Inconclusive results are not listed. The list shows a part of the results. Entries that show only a call come without a potency. The source made the active and inactive calls. Unless noted, calls come from the whole dose curve; as a rule, active = well fitted curve in the direction sought with a large enough effect; inconclusive = small, poorly fitted or top-dose-only effect, or another doubt; inactive = no such curve, though single readings can be large; an effect the other way counts as inactive or inconclusive.
# Assays:
# [1] = target: Lysosomal acid glucosylceramidase (Homo sapiens) (UniProt P04062); assay: Glucocerebrosidase-p2 (AID 348; in the data active = potency below about 10 µM; note: potency is the fitted concentration of half-maximal effect); conditions: purified GBA, blue fluorogenic substrate, 40 min
# Chain of Lysosomal acid glucosylceramidase (Homo sapiens) (P04062 whole entry, looked up): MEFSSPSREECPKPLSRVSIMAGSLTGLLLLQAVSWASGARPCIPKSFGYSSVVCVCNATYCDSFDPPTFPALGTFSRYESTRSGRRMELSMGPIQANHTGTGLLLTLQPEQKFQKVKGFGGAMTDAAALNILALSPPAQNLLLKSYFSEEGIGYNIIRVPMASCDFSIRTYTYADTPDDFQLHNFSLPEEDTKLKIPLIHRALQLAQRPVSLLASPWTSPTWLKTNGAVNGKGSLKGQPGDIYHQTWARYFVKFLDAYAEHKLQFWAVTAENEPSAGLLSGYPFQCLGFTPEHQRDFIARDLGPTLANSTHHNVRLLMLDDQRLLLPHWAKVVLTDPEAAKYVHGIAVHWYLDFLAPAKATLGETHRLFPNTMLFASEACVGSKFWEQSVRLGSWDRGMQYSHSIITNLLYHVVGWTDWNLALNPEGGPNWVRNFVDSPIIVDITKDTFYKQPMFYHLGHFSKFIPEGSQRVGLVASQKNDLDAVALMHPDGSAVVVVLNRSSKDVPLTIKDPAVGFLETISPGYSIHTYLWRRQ
# Summary of the method: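 Normal human glucocerebrosidase (0.2 nM) with blue fluorogenic substrate (80 uM final) in citrate/phosphate pH 5.9 with 10mM sodium taurocholate, 0.01% tween-20; 40 min RT, NaOH/glycine stop; fluorescence Ex 365/Em 440; AC50 from a titration from 0.6 nM upwards.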
# [2] = AP1 Signaling Pathway (AID 357; active = well fitted curve in either direction with a large enough effect, not every such curve was filed as active;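 note: ME-180 reporter cells stimulated with EGF at its EC50 level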); conditions: ME-180 (cervical carcinoma) AP-1-bla reporter, EGF-induced, beta-lactamase ratio, 5 h; at 7.69 µM (top of the series) unless noted
# Summary of the method: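 In this screen, ME-180 cells in Opti-MEM with 0.5% dialyzed FBS received EC50 EGF and compound titrations for 5 h. AP-1 reporter beta-lactamase was detected via CCF4 ratio, giving AC50 for positive and negative modulators.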
# [3] = Stat Signaling Pathway (AID 446; active = well fitted curve in either direction with a large enough effect, not every such curve was filed as active;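 note: ME-180 cervical cancer cells given 40 pM IL-6 alongside compound; SIE-controlled beta-lactamase reporter measured as 460/530 nm FRET emission ratio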)
# Summary of the method: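 Overnight-plated ME-180 cells bearing a STAT Inducible Element beta-lactamase reporter; 5 h co-exposure to compound and 40 pM IL-6; values normalized to 300 pM IL-6 and 125 nM JAK inhibitor controls.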
# [4] = target: Glucocorticoid receptor (Homo sapiens) (UniProt P04150); assay: GR-EFC Redistribution (AID 451; calls by dose curve; note: potency is the fitted concentration of half-maximal effect); conditions: CHO-K1 GR-EFC translocation, beta-gal luminescence, 2 h
# Chain of Glucocorticoid receptor (Homo sapiens) (P04150 whole entry, looked up, the tested form may be a part): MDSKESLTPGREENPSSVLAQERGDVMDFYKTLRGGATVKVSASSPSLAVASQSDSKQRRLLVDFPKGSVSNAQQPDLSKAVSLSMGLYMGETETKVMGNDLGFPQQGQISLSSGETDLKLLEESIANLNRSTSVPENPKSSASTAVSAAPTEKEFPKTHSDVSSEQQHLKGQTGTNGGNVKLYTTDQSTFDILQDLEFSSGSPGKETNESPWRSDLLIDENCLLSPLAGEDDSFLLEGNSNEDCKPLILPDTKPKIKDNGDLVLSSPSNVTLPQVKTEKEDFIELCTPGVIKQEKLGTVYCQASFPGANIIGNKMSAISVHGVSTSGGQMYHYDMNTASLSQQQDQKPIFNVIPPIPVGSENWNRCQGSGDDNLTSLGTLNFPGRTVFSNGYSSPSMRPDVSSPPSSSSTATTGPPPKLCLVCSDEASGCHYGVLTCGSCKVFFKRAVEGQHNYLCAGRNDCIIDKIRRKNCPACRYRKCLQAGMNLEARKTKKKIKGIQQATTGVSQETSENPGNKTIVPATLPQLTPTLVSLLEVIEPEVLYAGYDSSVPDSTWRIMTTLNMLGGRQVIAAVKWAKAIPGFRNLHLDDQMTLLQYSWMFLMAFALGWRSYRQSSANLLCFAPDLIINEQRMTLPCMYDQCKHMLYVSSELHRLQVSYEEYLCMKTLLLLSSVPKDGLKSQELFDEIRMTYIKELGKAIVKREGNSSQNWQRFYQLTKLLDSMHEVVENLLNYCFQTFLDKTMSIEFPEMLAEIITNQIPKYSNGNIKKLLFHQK
# Summary of the method: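 CHO-K1 cells expressing nuclear EA and GR-ED fragments of b-gal; compounds titrated up to 46 uM final, 2 h at 37 C. GR nuclear translocation read as complemented b-gal luminescence after 1 h RT detection.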
# [5] = target: Mitogen-activated protein kinase 10 (Mus musculus) (UniProt Q61831); assay: JNK3 AlphaScreen Assay (AID 530; active = well fitted curve in either direction with a large enough effect, not every such curve was filed as active;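 note: kinase came from lysate of stimulated human HepG2 cells; signal reports phosphorylation of biotinylated GST-cJun 1-79 at Ser73 with 10 µM ATP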)
# Summary of the method: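 HepG2 lysate (IL-1b/TNFa pre-activated) + biotin-GST-cJun 1-79 + anti-pSer73 cJun; cpd titration, 15 min RT; ATP 10 uM start; Tris pH 7.6, MgCl2, DTT, vanadate; beads in EDTA buffer; AlphaScreen.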
# [6] = target: 3',5'-cyclic-AMP phosphodiesterase 4B (Homo sapiens) (UniProt Q07343); assay: qHTS Assay for Inhibitors of PDE-IV (AID 607; active = well fitted activation curve with a large enough effect in the main read-out, with a control signal flat, not every such curve was filed as active)
# Chain of 3',5'-cyclic-AMP phosphodiesterase 4B (Homo sapiens) (Q07343 whole entry, looked up): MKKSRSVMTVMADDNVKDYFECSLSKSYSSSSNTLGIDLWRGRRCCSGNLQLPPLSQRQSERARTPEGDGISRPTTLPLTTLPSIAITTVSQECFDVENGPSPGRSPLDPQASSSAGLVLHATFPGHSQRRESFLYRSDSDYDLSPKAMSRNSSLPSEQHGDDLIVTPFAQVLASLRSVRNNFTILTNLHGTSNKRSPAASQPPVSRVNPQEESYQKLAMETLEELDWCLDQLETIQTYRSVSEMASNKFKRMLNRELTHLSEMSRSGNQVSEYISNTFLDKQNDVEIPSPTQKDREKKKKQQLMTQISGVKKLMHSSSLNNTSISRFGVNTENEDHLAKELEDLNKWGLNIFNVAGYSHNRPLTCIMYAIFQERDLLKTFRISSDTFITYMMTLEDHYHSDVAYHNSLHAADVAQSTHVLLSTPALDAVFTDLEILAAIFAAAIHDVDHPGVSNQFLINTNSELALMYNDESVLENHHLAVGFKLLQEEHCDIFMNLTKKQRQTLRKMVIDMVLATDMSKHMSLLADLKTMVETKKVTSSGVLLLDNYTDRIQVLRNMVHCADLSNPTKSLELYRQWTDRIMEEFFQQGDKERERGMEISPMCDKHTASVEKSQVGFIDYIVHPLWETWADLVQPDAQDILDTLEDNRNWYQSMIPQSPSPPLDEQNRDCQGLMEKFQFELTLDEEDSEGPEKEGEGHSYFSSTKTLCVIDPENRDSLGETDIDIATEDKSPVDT
# Summary of the method: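 Live HEK293 cells with a modified cyclic nucleotide-gated (CNG) channel report intracellular cAMP via membrane-potential dye fluorescence (ex 535/em 590 nm). Endogenous PDE-IV was targeted. Compounds were tested at up to 22.9 uM final; RO 20-1724 100 uM served as control.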
# [7] = target: Rap guanine nucleotide exchange factor 3 (Homo sapiens) (UniProt O95398); assay: Confirmatory qHTS for antagonist of cAMP-regulated guanine nucleotide exchange factor 3 (EPAC1) (AID 1645880); conditions: EPAC1 Rap1B-BODIPY-GDP exchange, fluorescence; activity, negative = inhibition: at 115 µM (top of the series); note: nearly all actives have a fitted effect of over 55% in size; note: potency is the fitted concentration of half-maximal effect
# Chain of Rap guanine nucleotide exchange factor 3 (Homo sapiens) (O95398 whole entry, looked up): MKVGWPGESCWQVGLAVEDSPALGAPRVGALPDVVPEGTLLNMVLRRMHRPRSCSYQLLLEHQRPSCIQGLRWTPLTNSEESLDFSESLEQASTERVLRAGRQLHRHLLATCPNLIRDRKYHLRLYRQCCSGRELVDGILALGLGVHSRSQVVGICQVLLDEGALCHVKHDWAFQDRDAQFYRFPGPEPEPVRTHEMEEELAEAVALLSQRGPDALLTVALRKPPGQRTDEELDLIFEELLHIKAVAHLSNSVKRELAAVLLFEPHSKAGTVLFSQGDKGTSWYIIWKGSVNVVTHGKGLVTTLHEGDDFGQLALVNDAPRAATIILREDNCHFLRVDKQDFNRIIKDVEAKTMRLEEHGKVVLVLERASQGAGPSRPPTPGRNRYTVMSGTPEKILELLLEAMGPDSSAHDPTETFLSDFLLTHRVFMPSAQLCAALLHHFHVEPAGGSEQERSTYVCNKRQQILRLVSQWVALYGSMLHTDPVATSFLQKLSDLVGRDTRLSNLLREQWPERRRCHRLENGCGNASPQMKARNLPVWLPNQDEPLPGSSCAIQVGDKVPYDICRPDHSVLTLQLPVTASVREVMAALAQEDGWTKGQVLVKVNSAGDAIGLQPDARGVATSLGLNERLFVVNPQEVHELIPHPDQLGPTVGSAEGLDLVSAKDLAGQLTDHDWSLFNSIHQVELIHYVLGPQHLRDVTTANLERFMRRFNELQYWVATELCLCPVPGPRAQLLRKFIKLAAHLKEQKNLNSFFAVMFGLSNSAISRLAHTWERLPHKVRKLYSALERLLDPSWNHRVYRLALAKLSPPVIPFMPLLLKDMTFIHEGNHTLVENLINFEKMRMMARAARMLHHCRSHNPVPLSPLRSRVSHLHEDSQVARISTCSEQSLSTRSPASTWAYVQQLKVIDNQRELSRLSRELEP
# Summary of the method: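 Released BODIPY-GDP fluoresces less than Rap1-bound BODIPY-GDP; the signal is followed at 480/540 nm at 5-min intervals over 30 min, after 5 min at room temperature. Reactions contain 100 nM EPAC1, 250 nM RAP1B-BODIPY-GDP and 50 uM GDP; results are normalized to ATA and DMSO.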
# [8] = target: Rap guanine nucleotide exchange factor 4 (Homo sapiens) (UniProt Q8WZA2); assay: Confirmatory qHTS for antagonist of cAMP-regulated guanine nucleotide exchange factor 4 (EPAC2) (AID 1645885); note: nearly all actives have a fitted effect of over 25% in size; note: potency is the fitted concentration of half-maximal effect
# Chain of Rap guanine nucleotide exchange factor 4 (Homo sapiens) (Q8WZA2 whole entry, looked up): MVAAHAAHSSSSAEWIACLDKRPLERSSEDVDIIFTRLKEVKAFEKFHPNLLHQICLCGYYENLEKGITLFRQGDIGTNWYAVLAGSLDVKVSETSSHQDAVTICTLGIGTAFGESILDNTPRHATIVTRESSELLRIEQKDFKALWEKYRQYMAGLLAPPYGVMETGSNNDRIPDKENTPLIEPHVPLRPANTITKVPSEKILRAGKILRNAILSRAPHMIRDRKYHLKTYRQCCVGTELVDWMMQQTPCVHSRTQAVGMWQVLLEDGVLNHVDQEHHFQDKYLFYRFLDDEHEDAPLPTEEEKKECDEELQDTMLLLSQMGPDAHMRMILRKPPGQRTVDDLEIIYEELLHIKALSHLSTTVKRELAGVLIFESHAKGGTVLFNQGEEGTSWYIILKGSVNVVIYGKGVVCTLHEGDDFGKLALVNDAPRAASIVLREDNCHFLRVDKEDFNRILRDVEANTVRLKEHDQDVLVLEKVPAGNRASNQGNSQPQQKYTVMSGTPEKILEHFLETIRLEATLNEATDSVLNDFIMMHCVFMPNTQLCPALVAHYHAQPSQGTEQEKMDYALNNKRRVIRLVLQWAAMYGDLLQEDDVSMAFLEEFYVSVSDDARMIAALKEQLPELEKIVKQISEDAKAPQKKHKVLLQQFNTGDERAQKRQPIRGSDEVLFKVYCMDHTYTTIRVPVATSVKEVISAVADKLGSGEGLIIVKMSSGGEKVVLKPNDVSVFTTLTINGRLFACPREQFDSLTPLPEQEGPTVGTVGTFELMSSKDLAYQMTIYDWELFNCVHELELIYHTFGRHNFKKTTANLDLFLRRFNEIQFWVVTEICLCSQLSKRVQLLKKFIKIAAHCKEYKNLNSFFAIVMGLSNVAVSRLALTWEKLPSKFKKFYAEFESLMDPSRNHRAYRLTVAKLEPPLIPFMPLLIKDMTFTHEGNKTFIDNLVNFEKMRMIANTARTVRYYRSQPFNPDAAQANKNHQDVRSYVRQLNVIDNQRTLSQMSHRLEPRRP
# [9] = target: Cytochrome P450 1A2 (Homo sapiens) (UniProt P05177); assay: p450-cyp1a2 (AID 410; calls by dose curve; note: potency is the fitted concentration of half-maximal effect)
# Summary of the method: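 Read-out is luminescence from luciferin produced by CYP1A2 demethylation of Luciferin-ME (100uM, at Km). Detection reagent stopped the 60 min NADPH-dependent reaction; signals were normalized to 57 uM furafylline.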
# [10] = target: Cytochrome P450 3A4 (Homo sapiens) (UniProt P08684); assay: qHTS Assay for Inhibitors and Substrates of Cytochrome P450 3A4 (AID 884); note: potency is the fitted concentration of half-maximal effect; nearly all actives have a fitted effect of over 50% in size
# Chain of Cytochrome P450 3A4 (Homo sapiens) (P08684 whole entry, looked up): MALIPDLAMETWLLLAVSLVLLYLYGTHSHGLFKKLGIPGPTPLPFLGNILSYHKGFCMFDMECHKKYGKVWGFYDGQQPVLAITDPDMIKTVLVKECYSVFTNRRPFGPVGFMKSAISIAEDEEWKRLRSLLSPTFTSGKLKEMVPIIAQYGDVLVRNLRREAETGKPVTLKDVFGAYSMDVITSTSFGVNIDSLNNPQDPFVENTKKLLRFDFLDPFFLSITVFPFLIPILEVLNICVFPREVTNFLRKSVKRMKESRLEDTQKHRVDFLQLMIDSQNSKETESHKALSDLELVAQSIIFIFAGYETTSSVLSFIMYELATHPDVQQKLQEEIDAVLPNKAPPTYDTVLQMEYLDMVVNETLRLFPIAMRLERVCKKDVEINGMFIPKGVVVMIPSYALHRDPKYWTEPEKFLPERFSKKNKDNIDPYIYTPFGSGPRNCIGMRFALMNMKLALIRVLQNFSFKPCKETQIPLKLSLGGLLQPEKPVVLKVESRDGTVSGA
# Summary of the method: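 Luminescent readout of luciferin produced by CYP3A4 (20 nM) dealkylation of Luciferin-PPXE, 25 uM (its KM). NADPH-driven reaction ran 60 min at RT after 10 min compound preincubation; data scaled to 57 uM ketoconazole as 100% inhibition.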
# [11] = target: Cytochrome P450 3A4 (Homo sapiens) (UniProt P08684); assay: qHTS Assay for Activators of Cytochrome P450 3A4 (AID 885); note: nearly all actives have a fitted effect of over 65% in size
# Summary of the method: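 Using 20nM recombinant human CYP3A4 in potassium phosphate (200mM), substrate Luciferin-PPXE at 25uM, luminescent luciferin detection followed a 60-min RT NADPH reaction; data scaled to 57 uM ketoconazole.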
# [12] = target: Rap guanine nucleotide exchange factor 3 (Homo sapiens) (UniProt O95398); assay: Counterscreen qHTS for agonist of cAMP-regulated guanine nucleotide exchange factor 3 (EPAC1) (AID 1645889); note: nearly all actives have a fitted effect of over 40% in size; note: potency is the fitted concentration of half-maximal effect
# Summary of the method: (§1)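 Rap1B–BODIPY-GDP (250 nM) with 50 uM GDP; compounds pin-transferred to 9.74 nM–152 uM final (activator) or from 7.32 nM upwards (inhibitor). Fluorescence Ex/Em 480/540 nm read at 5 and 30 min, then after adding cAMP or buffer, at room temperature.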
# [13] = target: Rap guanine nucleotide exchange factor 3 (Homo sapiens) (UniProt O95398); assay: Counterscreen qHTS for antagonist of cAMP-regulated guanine nucleotide exchange factor 3 (EPAC1) (AID 1645888)
# Summary of the method: as §1
# [14] = target: Flap endonuclease 1 (Homo sapiens) (UniProt P39748); assay: qHTS Assay for the Inhibitors of FEN1: Confirmatory Assay for Cherry-picked Compounds (AID 720498); conditions: FEN1 flap cleavage, TAMRA/BHQ2 fluorogenic DNA substrate; note: potency is the fitted concentration of half-maximal effect; nearly all actives have a fitted effect of over 60% in size
# Summary of the method: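 Human FEN1 (10 nM reagent) was preincubated with compounds for 15 min at room temperature, then 50 nM final double-flap DNA substrate (5'-TAMRA flap, BHQ-2 quencher strand) was added. Fluorescence (ex 525/em 598 nm) was read at 0 and 15 min.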
# [15] = target: DNA polymerase kappa (Homo sapiens) (UniProt Q9UBT6); assay: qHTS for Inhibitors of Polymerase Kappa: Confirmatory Assay for Cherry-picked Compounds (AID 720501); conditions: purified Pol-kappa, fluorescent strand-displacement substrate; note: potency is the fitted concentration of half-maximal effect
# Summary of the method: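 10 nM human Pol-kappa was preincubated with compound 15 min at room temperature, then 50 nM (final) primer/template substrate with TAMRA-labeled reporter strand and BHQ-2-labeled template added. Fluorescence (Ex 525, Em 598 nm) read at 0 and 10 min.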
# [16] = target: Tumor susceptibility gene 101 protein (Homo sapiens) (UniProt Q99816); assay: qHTS Assay for Iinhibitors of HIV-1 Budding by Blocking the Interaction of PTAP/TSG101: Hit Validation (AID 651600); note: nearly all actives have a fitted effect of over 70% in size; note: potency is the fitted concentration of half-maximal effect
# Chain of Tumor susceptibility gene 101 protein (Homo sapiens) (Q99816 whole entry, looked up, the tested form may be a part): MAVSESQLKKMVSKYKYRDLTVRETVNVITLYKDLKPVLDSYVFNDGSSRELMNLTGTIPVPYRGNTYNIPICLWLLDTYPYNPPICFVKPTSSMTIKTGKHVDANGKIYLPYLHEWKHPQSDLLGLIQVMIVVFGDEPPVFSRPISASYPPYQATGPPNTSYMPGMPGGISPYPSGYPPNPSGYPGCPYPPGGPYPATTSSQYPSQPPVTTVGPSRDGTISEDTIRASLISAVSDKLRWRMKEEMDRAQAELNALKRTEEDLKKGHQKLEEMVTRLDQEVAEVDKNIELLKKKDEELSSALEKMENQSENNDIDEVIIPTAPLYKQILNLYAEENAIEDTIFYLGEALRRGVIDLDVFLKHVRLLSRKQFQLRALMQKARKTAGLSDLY
# Summary of the method: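 FITC-PTAP peptide (50 nM final) binding to Tsg101 binding domain (10 uM final) was measured by polarization after 20 min at r.t. with compounds, in 10 mM HEPES pH 7.5 buffer with 0.15 M NaCl and 0.01% Tween 20.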
# [17] = target: Glucocorticoid receptor (Homo sapiens) (UniProt P04150); assay: GR-GFP Redistribution (AID 450;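 active = compounds whose dose series gives a full or clear partial fitted curve of increased nuclear translocation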; note: potency is the fitted concentration of half-maximal effect); conditions: U2OS GR-GFP nuclear translocation, laser cytometry, 2 h
smiles,measurement,setting,value
CC(=O)N1CCC2(CCCN(c3ccc(-c4ccccc4)cc3)C2)CC1,Potency,[1],> 11.4 µM
same,"activity change, negative = inhibition",[2],-10.1%
same,outcome,[3],inactive
same,Potency,[4],> 46 µM
same,Potency,[5],inactive
same,Potency,[6],inactive
same,Potency,[7],inactive
same,Potency,[8],inactive
CN(C)c1ncc2nc(CCc3ccccc3)c(=O)n(-c3ccccc3)c2n1,Potency,[1],> 11.4 µM
same,Potency,[9],0.794 µM (active)
same,outcome,[3],inactive
same,Potency,[4],> 46 µM
same,Potency,[5],inactive
same,Potency,[10],6.31 µM (active)
same,outcome,[11],inactive
same,Potency,[7],inactive
same,Potency,[8],inactive
CC(C)(C)C1COc2ccccc2N1C(=O)c1ccccc1Cl (stereo not drawn),Potency,[7],inactive
same,Potency,[8],30.1 µM (active)
same,Potency,[12],inactive
CCOCCCNc1nc2c(C)cccn2c(=O)c1/C=C1\SC(=S)N(CC(C)C)C1=O,Potency,[7],inactive
same,Potency,[13],inactive
CC[n+]1c(/C=C/C=C/N(C(C)=O)c2ccccc2)sc2ccccc21,Potency,[7],84.9 µM (active)
same,Potency,[13],inactive
Cn1ccc(=Nc2ccc(NC(=O)c3ccc(N=c4ccn(C)c5ccc([N+](=O)[O-])cc45)cc3)cc2)cc1,Potency,[14],9.53 µM (active)
same,Potency,[15],4.23 µM (active)
same,Potency,[7],42.6 µM (active)
same,Potency,[8],16.9 µM (active)
same,Potency,[13],inactive
O=C(O)c1cc(Cl)ccc1-c1ccc(/C=C/c2cc(C(F)(F)F)[nH]c(=O)n2)o1,Potency,[16],inactive
same,Potency,[7],inactive
same,Potency,[8],inactive
same,"activity change, negative = inhibition",[13],144% [at 30.8 µM]
same,Potency,[12],12.6 µM (active)
COc1cccc(Nc2ncc3nc(-c4cc(F)cc(F)c4)c(=O)n(CCC#N)c3n2)c1,Potency,[1],> 11.4 µM
same,outcome,[3],inactive
same,Potency,[17],> 9.22 µM
same,Potency,[5],inactive
same,Potency,[6],inactive
same,outcome,[11],inactive
same,Potency,[7],inactive
same,Potency,[8],inactive
Cc1cc(/C=C2\SC(=S)N(Cc3ccco3)C2=O)c(C)n1-c1cccnc1,Potency,[16],25.9 µM (active)
same,Potency,[7],inactive
same,Potency,[8],84.9 µM (active)
same,Potency,[13],inactive
O=[N+]([O-])c1c(Nc2ccccn2)cc(Cl)c2nonc12,Potency,[7],inactive
same,Potency,[13],inactive
Cc1ccc2c(c1)N(Cc1cccc(F)c1)C(=O)C(C)O2 (stereo not drawn),Potency,[7],inactive
same,Potency,[13],inactive
Cc1ccc2oc(=O)n(Cc3ccc(OC(C)C)cc3)c2c1,Potency,[7],inactive
same,Potency,[13],inactive
CN1c2ccccc2C(C)(C)C12C=Nc1c(cc(N3CCOCC3)c3ccccc13)O2 (stereo not drawn),Potency,[7],inactive
same,Potency,[13],inactive
c1ccc(-c2cnn3c(-c4ccccc4)c(-c4ccccc4)nc3n2)cc1,Potency,[16],inactive
same,Potency,[7],inactive
same,Potency,[8],inactive
same,Potency,[13],inactive
CCN(CC)c1ccc(/C=C/C(=O)c2ccc(Br)cc2)cc1,Potency,[16],inactive
same,Potency,[7],inactive
same,Potency,[8],inactive
same,"activity change, negative = inhibition",[13],192% [at 30.8 µM]
same,Potency,[12],14.1 µM (active)
